Experimental data published in PubChem BioAssay (NCI).
The panel holds about 79,000 compounds, 15% with a hit somewhere; the sample as a whole holds those more often. The source made the active and inactive calls. No stated cut-off is given here; in the data, active means growth inhibition above about 70%; inactive means the rest.

Legend:
[1] = NCI Yeast Anticancer Drug Screen. Data for the rad50 strain (AID 155);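 further: 0% = growth of vehicle-only cultures of the same strain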; settings: S. cerevisiae rad50 strain growth inhibition, stronger effect = higher value
Outline: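 Relative growth inhibition (compound vs vehicle) was measured in yeast with a defined repair-gene alteration.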

[2] = NCI Yeast Anticancer Drug Screen. Data for the mec2-1 strain (AID 157); settings: S. cerevisiae mec2-1 strain, stronger effect = higher value
Outline: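 Using mec2-1 yeast: add compound, measure growth, express inhibition versus vehicle-treated cultures.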

[3] = NCI Yeast Anticancer Drug Screen. Data for the sgs1 mgt1 strain (AID 161);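 further: 0% = growth of cultures given vehicle only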; settings: S. cerevisiae sgs1 mgt1 strain, stronger effect = higher value
Outline: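 Compounds are added to genetically altered yeast, and growth is compared with cultures given vehicle alone to give percent inhibition.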

[4] = NCI Yeast Anticancer Drug Screen. Data for the cln2 rad14 strain (AID 165);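 further: 0% = growth equal to vehicle treated cultures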; settings: S. cerevisiae cln2 rad14 strain, stronger effect = higher value
Outline: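 Yeast strain cln2 rad14, bearing defects in cell cycle control and DNA repair, serves as the test system; values reflect growth inhibition compared with vehicle.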

[5] = NCI Yeast Anticancer Drug Screen. Data for the bub3 strain (AID 167); settings: S. cerevisiae bub3 mutant strain, stronger effect = higher value
Outline: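 Screening used yeast with an engineered genetic alteration affecting cell cycle control. Compound-exposed cultures were compared with vehicle cultures, and reduced growth was taken as inhibition.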

[6] = NCI Yeast Anticancer Drug Screen. Data for the mlh1 rad18 strain (AID 175); settings: S. cerevisiae mlh1 rad18 strain growth inhibition, stronger effect = higher value
Outline: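 Steps: expose repair-defective yeast to compound; measure growth; express inhibition against vehicle-treated controls.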

[7] = at 5.0 µM (retest, dose inferred, filed as 0.5)
[8] = at 50.0 µM (retest, dose inferred, filed as 5.0)

Measured: growth inhibition

COc1cccc(C2c3cc4c(cc3OC(NNS(=O)(=O)c3ccc(C)cc3)C2C)OCO4)c1O (configuration not stated)
inactive: [1]; [7] -7% | [2]; [7] -10% | [3]; [7] -4% | [4]; [7] 9% | [5]; [7] -20% | [5]; at 50.0 µM 54% | [6]; [7] 6%
active: [1]; [8] 94% | [1]; at 50.0 µM 75.4% | [2]; [8] 81% | [2]; at 50.0 µM 85.6% | [3]; [8] 95% | [3]; at 50.0 µM 92.2% | [4]; [8] 88% | [4]; at 50.0 µM 87.2% | [5]; [8] 92% | [6]; [8] 94% | [6]; at 50.0 µM 85.5%

CCCCCCCCC1CCNCC1
active: [1]; at 50.0 µM 85.5% | [2]; at 50.0 µM 87.7% | [3]; [8] 71% | [3]; at 50.0 µM 92.2% | [4]; at 50.0 µM 72.5% | [5]; at 50.0 µM 90.3% | [6]; at 50.0 µM 89.8%
inactive: [1]; [7] 39% | [1]; [8] 28% | [2]; [7] -6% | [2]; [8] 47% | [3]; [7] 26% | [4]; [7] 33% | [4]; [8] 38% | [5]; [7] 36% | [5]; [8] 62% | [6]; [7] 20% | [6]; [8] 23%

O=C(/C=C\c1ccccc1)N1c2ccccc2CC1c1c[nH]c2ccccc12 (configuration not stated)
inactive: [1]; [7] -10% | [1]; [8] 11% | [1]; at 50.0 µM 6.35% | [2]; [7] -1% | [2]; [8] 17% | [2]; at 50.0 µM -1.7% | [3]; [7] 4% | [3]; [8] 19% | [3]; at 50.0 µM 10.3% | [4]; [7] -1% | [4]; [8] 1% | [4]; at 50.0 µM 36.9% | [5]; [7] 20% | [5]; [8] 41% | [5]; at 50.0 µM -2.1% | [6]; [7] 7% | [6]; [8] 11% | [6]; at 50.0 µM 12.2%

COC1/C=C/OC2(C)Oc3c(C)c(OC(C)=O)c4c(c3C2=O)C(=O)C=C(NC(=O)/C(C)=C\C=C\C(C)C(O)C(C)C(O)C(C)C(OC(C)=O)C1C)C4=O (configuration not stated)
active: [1]; [8] 70% | [2]; [8] 87% | [4]; [8] 96% | [5]; [8] 85% | [6]; [8] 90%
inactive: [1]; [7] 6% | [1]; at 50.0 µM 53.4% | [2]; [7] -44% | [2]; at 50.0 µM 50% | [3]; [7] 1% | [3]; [8] 52% | [3]; at 50.0 µM 6% | [4]; [7] 3% | [4]; at 50.0 µM 69.8% | [5]; [7] 0% | [5]; at 50.0 µM 42.6% | [6]; [7] 5% | [6]; at 50.0 µM 46.5%

O=C(O)CCCc1ccc2c(c1Br)C=CC2
inactive: [1]; [7] 10% | [1]; [8] 68% | [2]; [7] 13% | [2]; at 50.0 µM 63.6% | [3]; [7] 11% | [4]; [7] 11% | [5]; [7] 8% | [6]; [7] 3%
active: [1]; at 50.0 µM 72.3% | [2]; [8] 72% | [3]; [8] 73% | [3]; at 50.0 µM 87.2% | [4]; [8] 74% | [4]; at 50.0 µM 72.9% | [5]; [8] 86% | [5]; at 50.0 µM 94% | [6]; [8] 76% | [6]; at 50.0 µM 79.6%

O=c1ccccc(Br)c1O
inactive: [1]; [7] 12% | [2]; [7] 10% | [3]; [7] 6% | [4]; [7] 19% | [5]; [7] 8% | [6]; [7] 9%
active: [1]; [8] 97% | [1]; at 50.0 µM 98.7% | [2]; [8] 93% | [2]; at 50.0 µM 97.8% | [3]; [8] 97% | [3]; at 50.0 µM 99.6% | [4]; [8] 87% | [4]; at 50.0 µM 93.1% | [5]; [8] 98% | [5]; at 50.0 µM 97.6% | [6]; [8] 97% | [6]; at 50.0 µM 98.9%

COC(=O)[C@H]1O[C@H]1c1ccncc1
inactive: [1]; [7] 0% | [1]; [8] -5% | [1]; at 50.0 µM 18.2% | [2]; [7] 3% | [2]; [8] -2% | [2]; at 50.0 µM 1.65% | [3]; [7] 5% | [3]; [8] -2% | [3]; at 50.0 µM 18.2% | [4]; [7] -1% | [4]; [8] -17% | [4]; at 50.0 µM 53.8% | [5]; [7] 3% | [5]; [8] -2% | [5]; at 50.0 µM 6.2% | [6]; [7] 0% | [6]; [8] -13% | [6]; at 50.0 µM 8.2%

C/C=C(\C)C(=O)O[C@@H]1CC(C)(C)CC2C3=CCC4[C@]56CC[C@](O)(OC5)C(C)(C)C6CC[C@@]4(C)C3(C)CC[C@]21C(=O)O (some centres not stated)
active: [1]; [8] 90% | [1]; at 50.0 µM 86.5% | [2]; [8] 88% | [2]; at 50.0 µM 84.7% | [3]; [8] 93% | [3]; at 50.0 µM 87.2% | [4]; [7] 73% | [4]; [8] 94% | [4]; at 50.0 µM 78.8% | [5]; [7] 70% | [5]; [8] 96% | [5]; at 50.0 µM 81.8% | [6]; [8] 94% | [6]; at 50.0 µM 81.2%
inactive: [1]; [7] 53% | [2]; [7] 67% | [3]; [7] 55% | [6]; [7] 69%

COc1cccc2c1C(=O)c1c(O)c(COC3CC(N)C(O)C(C)O3)cc(O)c1C2=O (configuration not stated)
active: [1]; [8] 89% | [1]; at 50.0 µM 96.7% | [2]; [8] 96% | [2]; at 50.0 µM 73% | [3]; [8] 80% | [3]; at 50.0 µM 99.3% | [5]; at 50.0 µM 98% | [6]; at 50.0 µM 98.3%
inactive: [1]; [7] 14% | [2]; [7] 14% | [3]; [7] 13% | [4]; [7] 3% | [4]; [8] 42% | [4]; at 50.0 µM 50.6% | [5]; [7] 7% | [5]; [8] 40% | [6]; [7] 12% | [6]; [8] 53%
